Reference: PubChem BioAssay (NCATS)
Records with an inconclusive call do not appear. Active and inactive are the calls of the source. Calls come from the whole dose curve; as a rule, active = well fitted inhibition curve with a large enough effect; inconclusive = small, poorly fitted or top-dose-only effect; inactive = flat fitted curve, though single readings scatter.

Tests used:
Assay in all cases: qHTS profiling for inhibitors of Plasmodium falciparum proliferation (AID 504749); note: nearly all actives have a fitted effect of over 60% in size
Conditions in all cases: P. falciparum in erythrocytes, SYBR Green DNA, 72 h; series mostly up to 28.7 µM
C2A = system: C2A
Summary of the method: (§1)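 Each compound contacts P. falciparum-infected red blood cells for 72 h at 37 C; lysis buffer (Tris, EDTA, saponin, Triton X, SYBR Green I) is added and fluorescence measured next morning; values normalized to controls.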

CP185 = system: CP185
Summary of the method: as §1

CP191 = system: CP191
Summary of the method: as §1

CP192 = system: CP192
Summary of the method: as §1

CP194 = system: CP194
Summary of the method: as §1

CP201 = system: CP201
Summary of the method: as §1

CP203 = system: CP203
Summary of the method: as §1

CP211 = system: CP211
Summary of the method: as §1

CP215 = system: CP215
Summary of the method: as §1

CP217 = system: CP217
Summary of the method: as §1

CP237 = system: CP237
Summary of the method: as §1

CP238 = system: CP238
Summary of the method: as §1

CP247 = system: CP247
Summary of the method: as §1

CP250 = system: CP250
Summary of the method: as §1

CP252 = system: CP252
Summary of the method: as §1

CP256 = system: CP256
Summary of the method: as §1

CP260 = system: CP260
Summary of the method: as §1

CP262 = system: CP262
Summary of the method: as §1

CP265 = system: CP265
Summary of the method: as §1

CP266 = system: CP266
Summary of the method: as §1

Measured: Potency
Potency is the fitted concentration of half-maximal effect.

CC1(C)S[C@@H]2[C@H](NC(=O)[C@@H](NC(=O)N3CCNC3=O)c3ccccc3)C(=O)N2[C@H]1C(=O)O
inactive: C2A | CP185 | CP191 | CP192 | CP194 | CP201 | CP203 | CP211 | CP215 | CP217 | CP237 | CP238 | CP247 | CP250 | CP252 | CP256 | CP260 | CP262 | CP265 | CP266

COC(F)(F)C(Cl)Cl
inactive: C2A | CP185 | CP191 | CP192 | CP194 | CP201 | CP203 | CP211 | CP215 | CP217 | CP237 | CP238 | CP247 | CP250 | CP252 | CP256 | CP260 | CP262 | CP265 | CP266

Nc1ncnc2c1ncn2[C@@H]1O[C@H](COP(=O)(O)OP(=O)(O)OP(=O)(O)O)[C@@H](O)[C@H]1O
inactive: C2A | CP185 | CP191 | CP192 | CP194 | CP201 | CP203 | CP211 | CP215 | CP217 | CP237 | CP238 | CP247 | CP250 | CP252 | CP256 | CP260 | CP262 | CP265

O=C(O)CCC(=O)C(=O)O
inactive: C2A | CP185 | CP191 | CP192 | CP194 | CP201 | CP203 | CP211 | CP215 | CP217 | CP237 | CP238 | CP247 | CP250 | CP252 | CP256 | CP260 | CP262 | CP265 | CP266

Cc1cc(C(=O)NNCc2ccccc2)no1
inactive: C2A | CP185 | CP191 | CP192 | CP194 | CP201 | CP203 | CP211 | CP215 | CP217 | CP237 | CP238 | CP247 | CP250 | CP252 | CP256 | CP260 | CP262 | CP265 | CP266

CCCCCCCC(=O)O
inactive: C2A | CP185 | CP191 | CP192 | CP194 | CP201 | CP203 | CP211 | CP215 | CP217 | CP237 | CP238 | CP247 | CP250 | CP252 | CP256 | CP260 | CP262 | CP265 | CP266

CO[C@H](C(=O)[C@@H](O)[C@@H](C)O)C1Cc2cc3cc(O[C@H]4C[C@@H](O[C@H]5C[C@@H](O)[C@H](O)[C@@H](C)O5)[C@@H](O)[C@@H](C)O4)c(C)c(O)c3c(O)c2C(=O)[C@H]1O[C@H]1C[C@@H](O[C@H]2C[C@@H](O[C@H]3C[C@](C)(O)[C@H](O)[C@@H](C)O3)[C@H](O)[C@@H](C)O2)[C@H](O)[C@@H](C)O1 (stereo partly drawn)
active: C2A 224 nM | CP185 199 nM | CP191 178 nM | CP192 2130 nM | CP194 2690 nM | CP201 2130 nM | CP203 2690 nM | CP211 2130 nM | CP215 1690 nM | CP217 224 nM | CP237 112 nM | CP238 178 nM | CP247 355 nM | CP250 199 nM | CP252 178 nM | CP256 251 nM | CP260 112 nM | CP262 1690 nM | CP265 282 nM | CP266 1690 nM

COC(=O)[C@H]1[C@H]2C[C@@H]3c4[nH]c5ccccc5c4CCN3C[C@H]2C[C@@H](OC(=O)c2cc(OC)c(OC)c(OC)c2)[C@@H]1OC
active: C2A 282 nM | CP185 398 nM | CP191 398 nM | CP192 338 nM | CP194 536 nM | CP201 849 nM | CP203 536 nM | CP211 601 nM | CP215 757 nM | CP217 355 nM | CP237 126 nM | CP238 355 nM | CP247 398 nM | CP250 447 nM | CP252 398 nM | CP256 398 nM | CP260 282 nM | CP262 1200 nM | CP265 398 nM | CP266 1070 nM

CCN(CC)Cc1cc(Nc2ccnc3cc(Cl)ccc23)ccc1O
active: C2A 56.2 nM | CP185 63.1 nM | CP191 39.8 nM | CP192 161 nM | CP194 128 nM | CP201 90.7 nM | CP203 144 nM | CP211 64.2 nM | CP215 128 nM | CP217 112 nM | CP237 35.5 nM | CP238 89.1 nM | CP247 100 nM | CP250 17.8 nM | CP252 100 nM | CP256 89.1 nM | CP260 20 nM | CP262 72.1 nM | CP265 20 nM | CP266 102 nM

CCCCCCCCCCCC[n+]1ccc2ccccc2c1
active: C2A 708 nM | CP185 562 nM | CP191 562 nM | CP192 601 nM | CP194 1200 nM | CP201 1690 nM | CP203 849 nM | CP211 675 nM | CP215 1070 nM | CP217 891 nM | CP237 631 nM | CP238 631 nM | CP247 891 nM | CP250 1120 nM | CP252 708 nM | CP256 562 nM | CP260 631 nM | CP262 379 nM | CP265 1120 nM | CP266 1690 nM

COCC(=O)Nc1cc(Sc2ccccc2)ccc1N=C(NC(=O)OC)NC(=O)OC
inactive: C2A | CP185 | CP191 | CP192 | CP194 | CP201 | CP203 | CP211 | CP215 | CP217 | CP237 | CP238 | CP247 | CP250 | CP252 | CP256 | CP260 | CP262 | CP265 | CP266

CCCCCCCCCCCCCCCC(=O)OCC(COC(=O)CCCCCCCCCCCCCCC)OC(=O)CCCCCCCCCCCCCCC
inactive: C2A | CP185 | CP191 | CP192 | CP194 | CP201 | CP203 | CP211 | CP215 | CP217 | CP237 | CP238 | CP247 | CP250 | CP252 | CP256 | CP260 | CP262 | CP265 | CP266

CC1=C(/C=C/C(C)=C/C=C/C(C)=C/C=C/C=C(C)/C=C/C=C(C)/C=C/C2=C(C)CCCC2(C)C)C(C)(C)CCC1
inactive: C2A | CP185 | CP191 | CP192 | CP194 | CP201 | CP203 | CP211 | CP215 | CP217 | CP237 | CP238 | CP247 | CP250 | CP252 | CP256 | CP260 | CP262 | CP265

Cc1c(C)c2c(c(C)c1O)CC[C@@](C)(CCC[C@@H](C)CCC[C@@H](C)CCCC(C)C)O2
inactive: C2A | CP185 | CP191 | CP192 | CP194 | CP201 | CP203 | CP211 | CP215 | CP217 | CP237 | CP238 | CP247 | CP250 | CP252 | CP256 | CP260 | CP262 | CP265 | CP266

CCC(=O)NCCC1CCc2ccc3c(c21)CCO3 (stereo not drawn)
inactive: C2A | CP185 | CP191 | CP192 | CP194 | CP201 | CP203 | CP211 | CP215 | CP217 | CP237 | CP238 | CP247 | CP250 | CP252 | CP256 | CP260 | CP262 | CP265 | CP266

CCCC(=O)Nc1ncnc2c1ncn2C1OC2COP(=O)(O)OC2C1OC(=O)CCC (stereo not drawn)
inactive: C2A | CP185 | CP191 | CP192 | CP194 | CP201 | CP203 | CP211 | CP215 | CP217 | CP237 | CP238 | CP247 | CP250 | CP252 | CP256 | CP260 | CP262 | CP265 | CP266

CCOC(C)=O
inactive: C2A | CP185 | CP191 | CP192 | CP194 | CP201 | CP203 | CP211 | CP215 | CP217 | CP237 | CP238 | CP247 | CP250 | CP252 | CP256 | CP260 | CP262 | CP265 | CP266

CCCCC/C=C\C/C=C\CCCCCCCC(=O)O
inactive: C2A | CP185 | CP191 | CP192 | CP194 | CP201 | CP203 | CP211 | CP215 | CP217 | CP237 | CP238 | CP247 | CP250 | CP252 | CP256 | CP260 | CP262 | CP265 | CP266

CC1(C)C(C=C(Cl)Cl)C1C(=O)OCc1cccc(Oc2ccccc2)c1 (stereo not drawn)
inactive: C2A | CP185 | CP191 | CP192 | CP194 | CP201 | CP203 | CP211 | CP215 | CP217 | CP237 | CP238 | CP247 | CP250 | CP252 | CP256 | CP260 | CP262 | CP265 | CP266

CC(O)CO (stereo not drawn)
inactive: C2A | CP185 | CP191 | CP192 | CP194 | CP201 | CP203 | CP211 | CP215 | CP217 | CP237 | CP238 | CP247 | CP250 | CP252 | CP256 | CP260 | CP262 | CP265 | CP266

C#CCOc1ccc2c(C)cc(=O)oc2c1
inactive: C2A | CP185 | CP191 | CP192 | CP194 | CP201 | CP203 | CP211 | CP215 | CP217 | CP237 | CP238 | CP247 | CP250 | CP252 | CP256 | CP260 | CP262 | CP265 | CP266
